We go through one compound from PubChem BioAssay AID2284154 (EPA ToxCast).

Activity calls are given as the source filed them. The calls were made as follows: active = hit-call score of the fitted dose curve at least 0.9, where 1 is the maximum; inactive = score below 0.9.

For orientation: AC50 means the concentration at which the activity in the assay is half-maximal.

In the test the target is Muscarinic acetylcholine receptor M3 (Homo sapiens) (UniProt P20309). Nature of the test: ERF_FR_GPCR_hCHRM3: Eurofins (ERF) G Protein-Coupled Receptor (GPCR) Radioligand Binding LeadHunter Assay for human Muscarinic Acetylcholine Receptor M3 Antagonism, conducted at France lab site. The protocol: ERF_FR_GPCR_hCHRM3 is a biochemical, single-readout assay that uses extracted gene-proteins in a cell-free assay. Measurements were taken 1 hour after chemical dosing in a 96-well plate. See M3 Human Acetylcholine (Muscarinic) GPCR Binding (Antagonist Radioligand) Assay, Cerep.ERF_FR_GPCR_hCHRM3 is an assay component calculated from the ERF_FR_GPCR_hCHRM3 assay. It is designed to measure radioligand binding using a type of binding reporter as detected by scintillation counting with radiometry technology.Data from the assay component ERF_FR_GPCR_hCHRM3 was analyzed at the assay endpoint, ERF_FR_GPCR_hCHRM3, in the positive analysis fitting direction relative to DMSO as the negative control and baseline of activity. Using a type of binding reporter, loss-of-signal activity can be used to understand changes in binding as they relate to gene CHRM3. To generalize the intended target to other relatable targets, this assay endpoint is annotated to the gpcr intended target family, where the subfamily is acetylcholine (Muscarinic).
Sequence of Muscarinic acetylcholine receptor M3 (Homo sapiens) (P20309 whole entry, looked up): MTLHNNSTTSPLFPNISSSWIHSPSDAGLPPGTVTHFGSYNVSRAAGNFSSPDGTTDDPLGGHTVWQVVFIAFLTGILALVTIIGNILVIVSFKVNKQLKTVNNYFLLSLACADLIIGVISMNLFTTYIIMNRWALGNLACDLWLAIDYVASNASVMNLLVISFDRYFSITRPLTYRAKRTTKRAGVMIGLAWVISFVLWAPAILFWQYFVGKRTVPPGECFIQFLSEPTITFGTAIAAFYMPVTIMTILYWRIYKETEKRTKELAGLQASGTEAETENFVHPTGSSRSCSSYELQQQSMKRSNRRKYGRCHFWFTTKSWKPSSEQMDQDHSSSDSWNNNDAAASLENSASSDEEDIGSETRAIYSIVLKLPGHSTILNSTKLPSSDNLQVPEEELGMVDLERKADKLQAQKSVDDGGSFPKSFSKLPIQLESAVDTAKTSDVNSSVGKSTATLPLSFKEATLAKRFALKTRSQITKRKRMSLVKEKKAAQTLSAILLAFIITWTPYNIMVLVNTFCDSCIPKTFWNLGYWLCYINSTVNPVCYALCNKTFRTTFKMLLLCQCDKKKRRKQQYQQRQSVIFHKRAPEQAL
Human cells are incubated for 60 minutes at room temprature with [3H]4-DAMP ligand (0.2 nM) and 4-Damp methiodide as control inhibitor.Test Sample Requirements: Minimum for 1) Screen: 60 ul of 10 mM stock -OR- 1 mg (pre-weighed) for 10 uM final testing. 2) Dose Response: 90 ul of 10 mM stock -OR- 1 mg (pre-weighed) for a top concentration at 10 uM.
As for `O=C(/C=C/c1ccc(O)cc1)CC(=O)/C=C/c1ccc(O)cc1`, the AC50 was 2.71 µM (active).
